# According to publication PMC12670160, “A drug-repurposing screen of FDA- and EMA-approved drugs identifies two NF-κB inhibitors active against eumycetoma” (Journal of Antimicrobial Chemotherapy, 2025):
# Structures can show the parent of a compound that is named as a salt. In all, about 5,300 compounds went through this assay and about 130 (2.5%) showed an effect of 50% or more. This is one part of a sample in which strong results are shown more often than they occur.
# Test system: M. mycetomatis strain mm55
# Settings: primary screen, metabolic activity vs growth control; 96 h, 2 µM; inhibitor
row,SMILES,% viability [%]
1,"CC(COc1ccccc1)NC(C)[C@H](O)c1ccc(O)cc1 (some centres unmarked) [ONC0000598, isoxsuprine hydrochloride]",84.27
2,"N[C@H](Cc1cc(I)c(Oc2ccc(O)c(I)c2)c(I)c1)C(=O)O [ONC0003830, liothyronine]",90.31
3,"N=C(N)c1ccc(-c2ccc(-c3ccc(C(=N)N)cc3)o2)cc1 [ONC0003070, furamidine]",108.4
4,"COC(=O)N[C@H](C(=O)N1CC2(CC2)C[C@H]1c1ncc(-c2ccc3c(c2)C(F)(F)c2cc(-c4ccc5nc([C@@H]6[C@H]7CC[C@H](C7)N6C(=O)[C@@H](NC(=O)OC)C(C)C)[nH]c5c4)ccc2-3)[nH]1)C(C)C [ONC0001967, ledipasvir]",73.81
5,"C=C[C@@]1(C)CC(=O)[C@]2(O)[C@@]3(C)[C@@H](O)CCC(C)(C)[C@@H]3[C@H](OC(=O)CCN(C)C)[C@H](OC(C)=O)[C@@]2(C)O1 [ONC0002915, colforsindaproate]",95.97
6,"Oc1ccc([C@H]2COc3cc(O)ccc3C2)cc1 [ONC0004406, equol]",119.9
7,"NC(N)=Nc1nc(CSCCC(N)=NS(N)(=O)=O)cs1 [ONC0003248, famotidine]",89.34
8,"CN(C)c1ccc(-c2nc3c(N4CCN(CC(=O)Nc5nccs5)CC4)c(Cl)cnc3[nH]2)cc1 [ONC0004963, cct129202]",95.03
9,"O=C(O)CCn1c2c(c3ccccc31)C[C@H](NS(=O)(=O)c1ccc(F)cc1)CC2 [ONC0000918, ramatroban]",93.57
10,"O=C1NC(=O)/C(=C\c2cccc(C(F)(F)F)c2)S1 [ONC0004444, smi4a]",130.7
11,"O=C(C[C@H]1NCCC[C@@H]1O)Cn1cnc2cc(Br)c(Cl)cc2c1=O (racemic) [ONC0004939, halofuginone]",90.07
12,"C[C@]12CCC(=O)C=C1CCC1C2C(=O)C[C@@]2(C)C1CC[C@]2(O)C(=O)CO (some centres unmarked) [ONC0005338, cortisone]",64.83
13,"Nc1ccc(C(=O)O)c(O)c1 [ONC0003334, aminosalicylate sodium]",35.29
14,"Cn1cnc(=N)c2nc[nH]c21 [ONC0004721, 3methyladenine 3ma]",115.8
15,"O=C(Nc1c[nH]nc1-c1nc2cc(CN3CCOCC3)ccc2[nH]1)NC1CC1 [ONC0004692, at9283]",87.23
16,"CC(C)N[C@H]1CCn2c(=O)[nH]c3cccc(c32)[C@@H]1O [ONC0003872, zilpaterol]",87.84
17,"Nc1ccc(O)c(C(=O)O)c1 [ONC0002803, mesalamine lialda]",82.25
18,"CCCCOc1ccc(C(=O)Nc2ccc(F)cc2F)cc1 [ONC0005047, vu 0357121 vu 0357121 vu 0357121]",78.07
19,"CNCC(O)c1ccc(O)cc1 (stereo not drawn) [ONC0005413, oxedrine]",69.09

row,SMILES,% viability [%]
1,"O=C(O)c1ccccc1 [ONC0003100, benzoic acid]",90.48
2,"COc1nc(C)nc(Cl)c1N=C1NCCN1 [ONC0003528, moxonidine]",108
3,"CC(Nc1ncnc2nc[nH]c12)c1cc2ccc(F)cc2nc1-c1ccccn1 (centres unmarked) [ONC0004426, amg319]",156.7
4,"C[C@@H]1[C@H](O)[C@@H](C)/C=C/C=C/CC/C=C/C=C/C=C/C=C/[C@H](O[C@@H]2O[C@H](C)[C@@H](O)[C@H](N)[C@@H]2O)C[C@@H]2O[C@](O)(C[C@@H](O)[C@H](O)CC[C@@H](O)C[C@@H](O)C[C@@H](O)CC(=O)O[C@H]1C)C[C@H](O)[C@H]2C(=O)O [ONC0002036, nystatin]",93.36
5,C[C@@H](c1nc(-c2ccc(C#N)cc2)cs1)[C@](O)(Cn1cncn1)c1cc(F)ccc1F [Isavuconazole],3.591
6,"N=C(N)NCCC[C@@H](N)C(=O)O [ONC0004802, larginine hcl]",91.52
7,"C[C@@]12CC[C@@H]3[C@@](CC[C@H]4[C@@]3(C)CCC[C@@]4(C)C(=O)O)(CC1=O)C2 [ONC0002858, isosteviol]",83.56
8,"COc1cc(N)c(Cl)cc1C(=O)N[C@@H]1CCN(CCCOc2ccc(F)cc2)C[C@@H]1OC (racemic) [ONC0002671, cisapride]",79.76
9,"C/C=C/C1=C(C(=O)O)N2C(=O)[C@@H](NC(=O)[C@H](N)c3ccc(O)cc3)[C@H]2SC1 [ONC0004213, cefprozil]",75.17
10,"CN(C)CC/C=C1/c2ccccc2COc2ccc(CC(=O)O)cc21 [ONC0004990, olopatadine hydrochloride opatanol]",101
11,"O=C(O)Cc1ccc(CCNS(=O)(=O)c2ccc(Cl)cc2)cc1 [ONC0002194, daltroban]",74.66
12,"N=C(N)c1ccc(/C=C/c2ccc(C(=N)N)cc2O)cc1 [ONC0003463, hydroxystilbamidine]",43.6
13,"CC(=O)NC1=NN(C(C)=O)C(C)(c2ccccc2)S1 (stereo not drawn) [ONC0002658, k858]",49.67
14,"CN(C)C/C=C/C(=O)Nc1cccc(C(=O)Nc2cccc(Nc3ncc(Cl)c(-c4c[nH]c5ccccc45)n3)c2)c1 [ONC0002061, thz2]",66.57
15,"CC(C)(C)c1cc(C(C)(C)C)c2c(c1)C(O)(C(F)(F)F)C(=O)O2 (stereo not drawn) [ONC0001539, racbhff]",123.7
16,"COc1cc(CC2NCCc3cc(O)c(O)cc32)cc(OC)c1OC (stereo not drawn) [ONC0002165, trimethoquinol]",66.75
17,"O=C(O)C=C1NN(Cc2nc3cc(C(F)(F)F)ccc3s2)C(=O)c2ccccc21 [ONC0005526, zopolrestat]",123.5
18,"CO[C@H]1/C=C/O[C@@]2(C)Oc3c(C)c(O)c4c(O)c(c(/C=N/N5CCN(C)CC5)c(O)c4c3C2=O)NC(=O)/C(C)=C\C=C\[C@H](C)[C@H](O)[C@@H](C)[C@@H](O)[C@@H](C)[C@H](OC(C)=O)[C@@H]1C [ONC0003357, rifampin]",107.5
19,"NC(C(=O)O)c1ccc(C(=O)O)c(O)c1 (centres unmarked) [ONC0002596, 4carboxy3hydroxyphenylglyciners]",58.45

row,SMILES,% viability [%]
1,"Cc1ccc(-c2ccc(C)cn2)nc1 [ONC0002143, abametapir]",65.91
2,"CCCN1CCO[C@@H]2c3cc(O)ccc3OC[C@H]21 [ONC0000309, pd128907]",42.57
3,"N[C@@H](CC(=O)N1CCn2c(nnc2C(F)(F)F)C1)Cc1n[nH]c2c(F)c(F)ccc12 [ONC0001660, pk44 phosphate]",33.36
4,CCNCC(O)c1cccc(O)c1 (stereo not drawn) [ONC0003685],42.26
5,"[N-]=[N+]=N[C@]1(CO)O[C@@H](n2ccc(N)nc2=O)[C@@H](O)[C@@H]1O [ONC0000950, ro9187]",66.7
6,"CCOC(=O)c1c2c3c(cccc3[nH]c1=O)C(=O)c1ccccc1-2 [ONC0001061, nqdi1]",43.7
7,"C=C[C@H]1C[N@@]2CC[C@H]1C[C@H]2[C@H](O)c1ccnc2ccc(OC)cc12 [ONC0003402, quinine]",78.04
8,"Fc1ccc(-c2nc(-c3c(F)cccc3F)[nH]c2-c2ccncc2)cc1 [ONC0000887, ta01]",46.48
9,"CC(C)[C@@H]1CC[C@@H](C)C[C@@H]1P(=O)(c1ccccc1)c1ccccc1 [ONC0003951, dpo1]",47.19
10,"COc1cc(O)c2c(c1)C(=O)c1cc(C)cc(O)c1C2=O [ONC0004501, rheochrysidin physcione]",41.39
11,"CCCCCCCCCCCCOCCOCCOCCOCCOCCOCCOCCOCCOCCO [ONC0002139, polidocanol]",78.72
12,"CCOC(=O)NNc1ccc(N(CC)CC(C)O)nn1 (stereo not drawn) [ONC0001944, cadralazine]",72.29
13,"CC(C)C[C@@H](N)C(=O)N[C@H]1C(=O)N[C@@H](CC(N)=O)C(=O)N[C@H]2C(=O)N[C@H]3C(=O)N[C@H](C(=O)N[C@H](C(=O)O)c4cc(O)cc(O)c4-c4cc3ccc4O)[C@H](O)c3ccc(c(Cl)c3)Oc3cc2cc(c3O[C@@H]2O[C@H](CO)[C@@H](O)[C@H](O)[C@H]2O[C@H]2C[C@](C)(N)[C@H](O)[C@H](C)O2)Oc2ccc(cc2Cl)[C@H]1O [ONC0002123, norvancomycin hydrochloride]",86.02
14,"CCN(CC)C(=O)N[C@H]1CC2c3cccc4[nH]cc(c34)CC2N(C)C1 (stereo partly drawn) [ONC0002019, terguride]",81.88
15,"CC(C)[C@@H]1CC[C@@H](C)C[C@H]1O [ONC0003141, levomenthol]",69.71
16,"O=C(Nc1nc(-c2cc(Cl)cs2)c(N2CCN(C3CCCCC3)CC2)s1)c1cnc(N2CCC(C(=O)O)CC2)c(Cl)c1 [ONC0002265, avatrombopag]",50.97
17,"C/C(=C\c1csc(C)n1)[C@H]1C[C@@H]2O[C@]2(C)CCC[C@H](C)[C@H](O)[C@@H](C)C(=O)C(C)(C)[C@H](O)CC(=O)O1 [ONC0004615, patupilone epo906 epothilone b]",75.3
18,"C[S+]([O-])CCCCN=C=S (stereo not drawn) [ONC0003262, sulforaphane]",49.62
